Assay results reported in PubChem BioAssay (NCI).
About 79,000 compounds went through this panel and 15% of them were active in at least one assay; those are over-represented in the sample as a whole. Active and inactive are the calls of the source. Cut-off read from the data, not from the text of the source: active = growth inhibition above about 70%; inactive = the rest. Where a SMILES comes first, the peptide text is derived from it.

Experiments:
[1] = NCI Yeast Anticancer Drug Screen. Data for the rad50 strain (AID 155);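 note: 0% = growth of vehicle-only cultures of the same strain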; conditions: S. cerevisiae rad50 strain growth inhibition; at 50.0 µM; active compounds read high
Summary of the method: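 Yeast carrying a defined DNA repair defect were exposed to test compounds, and growth was compared with vehicle-treated controls to give percent inhibition.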

[2] = NCI Yeast Anticancer Drug Screen. Data for the mec2-1 strain (AID 157); conditions: S. cerevisiae mec2-1 strain, at 50.0 µM, active compounds read high
Summary of the method: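 Cells of the genetically defined mec2-1 yeast strain are incubated with test compound. Inhibition of growth is calculated against vehicle-treated controls.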

[3] = NCI Yeast Anticancer Drug Screen. Data for the sgs1 mgt1 strain (AID 161);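 note: 0% = growth of cultures given vehicle only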; conditions: S. cerevisiae sgs1 mgt1 strain, at 50.0 µM, active compounds read high
Summary of the method: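 Test agents were incubated with a DNA-repair-mutant yeast strain. Growth was then read and compared against vehicle-treated controls.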

[4] = NCI Yeast Anticancer Drug Screen. Data for the cln2 rad14 strain (AID 165);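 note: 0% = growth equal to vehicle treated cultures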; conditions: S. cerevisiae cln2 rad14 strain, at 50.0 µM, active compounds read high
Summary of the method: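 The screen exposed genetically defined yeast (cln2 rad14) to test compounds and scored growth inhibition relative to vehicle-treated controls.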

[5] = NCI Yeast Anticancer Drug Screen. Data for the bub3 strain (AID 167); conditions: S. cerevisiae bub3 mutant strain, at 50.0 µM, active compounds read high
Summary of the method: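 Compounds were applied to a genetically altered yeast strain carrying a cell-cycle control defect. Growth inhibition was scored against vehicle-treated controls.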

[6] = NCI Yeast Anticancer Drug Screen. Data for the mlh1 rad18 strain (AID 175); conditions: S. cerevisiae mlh1 rad18 strain growth inhibition; at 50.0 µM; active compounds read high
Summary of the method: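 Compound-treated yeast growth, normalised to vehicle controls. Strain bears defined DNA repair mutations.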

Measured: growth inhibition

CCCCN(CCCC)CCCNC(=O)OCC
inactive: [1] -4.2% | [2] -22.9% | [3] -7% | [4] 14.6% | [5] -26.8% | [6] -6.2%

COc1cc(C)c2c(c1)C=C[C@@H]1[C@@H]2CC[C@]2(C)C(=O)CC[C@@H]12
inactive: [1] -10.1% | [2] 3.3% | [3] -2.55% | [4] -48.2% | [5] -0.05% | [6] -3.1%

COc1cccc2c1OCC1Cc3ccccc3OC21 (stereo not given)
active: [1] 72.2% | [3] 85.7% | [4] 72.2% | [6] 95.7%
inactive: [2] 45% | [5] 51.8%

COc1ccc(NS(=O)(=O)c2ccc(NCc3c4ccccc4nc4ccccc34)cc2)nn1
inactive: [1] -13.3% | [2] 8.2% | [3] 17.2% | [4] 29.7% | [5] -0.45% | [6] 18.5%

CCOC(=O)CCC(=O)Oc1cccc2c1C(=O)c1c(OC(=O)CCC(=O)OCC)cccc1C2=O
inactive: [1] 40.5% | [2] 37% | [3] 9.8% | [4] 17.2% | [5] 6.45% | [6] 47.7%

CC(=O)CC(=O)Nc1ccc(C(=O)c2ccccc2)cc1
inactive: [1] 8.35% | [2] -41.3% | [3] -13% | [4] 1.5% | [5] 4.5% | [6] -22.2%

O=c1c(O)c(-c2cc(O)c(O)c(O)c2)oc2cc(O)ccc12
inactive: [1] -35.5% | [2] -36.8% | [3] -24.3% | [4] -8.8% | [5] -32.8% | [6] -29.8%

CCCCC(C)(O)CCC (stereo not given)
inactive: [1] 5.8% | [2] -11.9% | [3] 0.5% | [4] 5.05% | [5] 7.3% | [6] -6.05%

CC(=O)Nc1ccccc1O
inactive: [1] -4.75% | [2] -15.2% | [3] -0.85% | [4] -18.3% | [5] 0.35% | [6] 14.2%

CCCCCCCC/C=C/CCCCCCCCCCCC(=O)O
inactive: [1] -7.6% | [2] -39.2% | [3] -1.45% | [4] -46.5% | [5] -8.9% | [6] 2.35%

CC(=O)Nc1cc2[nH]c(=O)c3cc(Cl)ccc3c2cc1[N+](=O)[O-]
inactive: [1] 28.8% | [2] 36.1% | [3] 1.65% | [4] 27.1% | [5] 23.6% | [6] 57.8%

c1ccc2c(c1)ccc1c3c(oc12)CCCC3
inactive: [1] -10.5% | [2] -6.45% | [3] -15.7% | [4] -36.4% | [5] 0.25% | [6] -5.9%

CCCCCCCCCCCCn1c2nc(=O)[nH]c(=O)c-2nc2ccccc21
inactive: [1] -3.35% | [2] 3.75% | [3] -8.15% | [4] 4.25% | [5] -0.2% | [6] -26.1%

Nc1nc(N)nc(C2CC3C=CC2C3)n1 (stereo not given)
inactive: [1] -1.55% | [2] -13.9% | [3] -4.4% | [4] -10% | [5] 2.1% | [6] -0.95%

[N-]=[N+]=Nc1ncnc2c1sc(=S)n2-c1ccccc1
inactive: [1] -6.65% | [2] 21.1% | [3] -24.1% | [4] 3.6% | [5] 15.8% | [6] -2.4%

COc1ccc(C(c2c(O)c3ccccc3oc2=O)N2CCCC2)c(OC)c1 (stereo not given)
inactive: [1] 7.7% | [2] -5.7% | [3] -3.25% | [4] -25.1% | [5] -1.15% | [6] -3.3%

C#CC1(O)c2ccccc2C(=O)c2ccccc21
inactive: [1] -1.05% | [2] -7.85% | [3] -7.65% | [4] -7.35% | [5] 6.7% | [6] -2.35%

CCCCC(C)C(=O)CC(SCC)c1ccc(Cl)c(Cl)c1 (stereo not given)
inactive: [1] 19.6% | [2] -26.9% | [3] 17.3% | [4] -12.4% | [5] 8.2% | [6] -0.95%

N#Cc1c2c(c(N=P(c3ccccc3)(c3ccccc3)c3ccccc3)n3c1nc1ccccc13)CCCC2
inactive: [1] 44.6% | [2] 5.5% | [3] 14.9% | [4] 41.9% | [5] 30% | [6] 26.9%

Cn1c(=O)c2c(=O)n3ccccc3nc2n(C)c1=O
active: [3] 72.1%
inactive: [1] 48% | [2] 48% | [4] 68.4% | [5] 62.9% | [6] 69.4%

Cc1cc(N(CCC#N)CCC#N)ccc1N=Nc1ccccc1[N+](=O)[O-]
inactive: [1] -44.7% | [2] -38.1% | [3] -13.3% | [4] 12.8% | [5] -32% | [6] -24.1%

COc1cccc(C(F)(F)F)c1
inactive: [1] -3.1% | [2] 10.3% | [3] -10.3% | [4] -6.85% | [5] 19.4% | [6] -13%

Cc1ccc(-n2cnc3sc4c(c3c2=O)CCCC4)cc1
inactive: [1] -12.2% | [2] -10.7% | [3] 0.7% | [4] -9.7% | [5] -7.65% | [6] -16.5%

Cc1ncc(CN2CSC(CCO)C2C)c(N)n1 (stereo not given)
inactive: [1] 32.6% | [2] 8.4% | [3] 27.2% | [4] 16.8% | [5] 17.4% | [6] 43.1%

CC1=C(C(=O)CC(=O)C(=O)Nc2ccc(C)cc2)Sc2ccccc2N1
inactive: [1] -7.35% | [2] 21.1% | [3] -16.4% | [4] 21.9% | [5] -9.1% | [6] -8.25%

CC(=O)OC1CCC2(C)C(CCC3C2C(=O)C(Br)C2(C)C(C(C)=O)CCC32)C1 (stereo not given)
inactive: [1] -1.2% | [2] 0.5% | [3] 7.95% | [4] 16.9% | [5] 13.3% | [6] 25.4%

O=c1c2c(sc3ccccc13)CCC2
inactive: [1] 1.95% | [2] 18.6% | [3] -1.55% | [4] 46.9% | [5] -11.8% | [6] -0.9%

CC(=O)NC(C(=O)NC(C)C(=O)N1CCCC1C(=O)O)C(C)C (stereo not drawn) (Ac-Val-Ala-Pro-OH; configuration not given here)
inactive: [1] 19.1% | [2] -19.5% | [3] -1.1% | [4] 15.1% | [5] 0.6% | [6] -3.65%

COc1cc(NS(C)(=O)=O)ccc1Nc1c2ccc(N(C)C)cc2nc2cc(N(C)C)ccc12
inactive: [1] 29.1% | [2] -4.8% | [3] 1.05% | [4] 6.7% | [5] -8.6% | [6] -9.85%

COc1ccc(CCN2C(=O)C(=O)N(c3ccc([N+](=O)[O-])cc3)C2=O)cc1OC
inactive: [1] 22.6% | [2] 1.45% | [3] -13.3% | [4] 8.6% | [5] 0.95% | [6] 8.55%

O=C(NC(=S)Nc1ccc(S(=O)(=O)c2ccc(NC(=S)NC(=O)c3ccccc3)cc2)cc1)c1ccccc1
inactive: [1] -28.5% | [2] -32.6% | [3] -7.8% | [4] 8.75% | [5] -32.1% | [6] -12.6%

COc1ccc2c(c1)CCC1=C2CCC(C(=O)O)C1(C)C(=O)O (stereo not given)
inactive: [1] 1.9% | [2] -3% | [3] 9.25% | [4] 4.15% | [5] -4.25% | [6] -25.4%

C=CCOC(=O)/C=C/C
inactive: [1] 7% | [2] 2.7% | [3] -4.05% | [4] -11.3% | [5] -2.55% | [6] -1.35%

CCN(CC)C1=C(C)S(=O)(=O)C1c1ccc(C)cc1 (stereo not given)
inactive: [1] -9.1% | [2] -12.6% | [3] -8.85% | [4] 5.6% | [5] -13.4% | [6] -2.15%

CCc1cc(CN2CCN(CCO)CC2)c(O)c(CN2CCN(CCO)CC2)c1
inactive: [1] 1.5% | [2] 6% | [3] -13.2% | [4] 3% | [5] -0.9% | [6] 9.35%

CCC(C)CCC(=O)OCC(=O)c1ccc(-c2ccccc2)cc1 (stereo not given)
inactive: [1] 13.7% | [2] -18.9% | [3] 14.8% | [4] -13.5% | [5] 7% | [6] 5.75%

OC(C/C=N/N=C/CC(O)(C(F)(F)Cl)C(F)(F)Cl)(C(F)(F)Cl)C(F)(F)Cl
inactive: [1] 36% | [2] 28.3% | [3] 31.7% | [4] 35.2% | [5] 34.5% | [6] 34.1%

COP(=O)(OC)/C(=C\c1cn(C(c2ccccc2)(c2ccccc2)c2ccccc2)cn1)NC(C)=O
inactive: [1] -9.65% | [2] -32% | [3] -11.4% | [4] -22.1% | [5] -19.1% | [6] -10.2%

CCOc1ccccc1NC(=O)C(=O)Cc1nc2ccccc2s1
inactive: [1] -2.65% | [2] 6.1% | [3] -2% | [4] -6.75% | [5] -0.75% | [6] 2.9%

COc1cc2c(c(OC)c1OC)-c1ccc(SC)c(=O)cc1[C@@H](NC(=O)NCCCl)CC2
inactive: [1] 1.1% | [2] -16.8% | [3] -18.1% | [4] 4.6% | [5] -28.4% | [6] -10.2%
